AMA1 RON2 block – disrupts binding of P. falciparum AMA1 to RON2. AlphaScreen AMA1-biotinylated RON2 peptide binding. Potency, µM (series often up to 58.2 µM), inactives show at the highest dose activity change, negative = inhibition, hits mostly inhibitors. 360,000 tested, 0.2% active;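 note: 0% = vehicle wells and -100% = peptide control; nearly all actives have a fitted effect of over 45% in size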
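AMA1 (3D7) with his tag at 25 nM final met compounds first, then biotinylated RON2 peptide at 25 nM; detection used donor plus acceptor beads, 10 µg/mL apiece, read by AlphaScreen after 30 min at room temperature.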
Giardia FBPA inh – blocks Giardia fructose-bisphosphate aldolase activity; 290,000 tested, 0.71% active; Potency, µM (top dose mostly 59.6 µM), for the others: top-dose activity, negative = inhibition, usual class: inhibitors; AID 2451; purified Giardia FBPA; note: nearly all actives have a fitted effect of over 55% in size
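Giardia FBPA (40 nM reagent) was preincubated 10 min at RT with compound (up to 57.5 uM final), then substrate plus GAPDH/TPI/NAD/arsenate coupling system with diaphorase/resazurin was added; resorufin fluorescence (525/598 nm) was read after 20 min.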
AmpC inh no detg – inhibitors of E. coli AmpC beta-lactamase without detergent; P00811; Potency, µM (series often up to 57.1 µM), inactives show at the highest dose activity change, negative = inhibition, usual class: inhibitors; AmpC nitrocefin hydrolysis, absorbance 480 nm, 0.0001% Triton; 330,000 tested, 0.52% active;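 note: plate controls were no compound for no effect and no enzyme for full effect; nearly all actives have a fitted effect of over 20% in size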
Target sequence (P00811 whole entry, looked up): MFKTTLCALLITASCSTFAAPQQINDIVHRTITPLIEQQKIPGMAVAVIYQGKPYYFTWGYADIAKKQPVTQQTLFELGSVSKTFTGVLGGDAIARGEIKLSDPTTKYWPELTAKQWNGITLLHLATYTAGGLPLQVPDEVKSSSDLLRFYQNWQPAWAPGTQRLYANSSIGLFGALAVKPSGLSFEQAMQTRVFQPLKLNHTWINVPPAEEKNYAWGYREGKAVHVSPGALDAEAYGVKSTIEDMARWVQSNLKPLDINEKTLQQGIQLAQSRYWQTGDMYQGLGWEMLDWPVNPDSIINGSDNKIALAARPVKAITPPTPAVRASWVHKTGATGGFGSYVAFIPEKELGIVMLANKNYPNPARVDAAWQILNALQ
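AmpC (5.3 nM in the dispensed reagent) in 20 mM phosphate pH 7.0 with 0.01% (detergent screen) or 0.0001% Triton X-100 was preincubated with compounds for 15 min at room temperature. Nitrocefin was then added from an 800 uM solution, and hydrolysis was followed at 480 nm.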
AmpC inh detg – AmpC beta-lactamase inhibition with detergent present; P00811; AmpC hydrolysis of nitrocefin, absorbance 480 nm, 0.01% Triton; Potency, µM (highest dose often 114 µM), without a hit: at the top dose activity change, negative = inhibition, most hits filed as inhibitors; 370,000 tested, 0.041% active; AID 485294;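 note: 0% = no-compound wells and -100% = no-enzyme wells; nearly all actives have a fitted effect of over 25% in size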
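AmpC (5.3 nM in the dispensed reagent) in 20 mM phosphate pH 7.0 with 0.01% (detergent screen) or 0.0001% Triton X-100 was preincubated with compounds for 15 min at room temperature. Nitrocefin was then added from an 800 uM solution, and hydrolysis was followed at 480 nm.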
* marks the source's active call; other numbers are inactive results; [ ] = remark or other dose. Rows were chosen to be rich in hits. Some 1.1% of all compounds tested hit in one or more screens of this group. Calls come from the whole dose curve; as a rule, active = well fitted curve in the direction sought with a large enough effect; inconclusive = small, poorly fitted or top-dose-only effect, or another doubt; inactive = no such curve, though single readings can be large; an effect the other way counts as inactive or inconclusive. Unless noted, % is set by controls: 0 for no effect and ±100 for the full control effect; potency is the fitted concentration of half-maximal effect.

Screening C=Cc1ccc(N=Cc2c(O)ccc3ccccc23)cc1 returned AMA1 RON2 block 4%, Giardia FBPA inh 14µM*, AmpC inh no detg -28% and AmpC inh detg -3%.
For Nc1nc(-c2ccccc2)c(N=Nc2cccc3ccccc23)s1 the results were AMA1 RON2 block 16µM*, Giardia FBPA inh -8%, AmpC inh no detg -22% and AmpC inh detg -3%.
Cc1ccc(NC(=O)COC(=O)[C@@H]2CC(O)CN2S(=O)(=O)c2ccc3c(c2)OCCO3)cc1 (some centres undefined) was read as AMA1 RON2 block -2%[11.6 µM] and AmpC inh no detg 158%.
`Cc1cc(C)c(NC(=S)NCC2CCN(C(C)c3ccccc3)C2)c(C)c1` (centres undefined) gave AMA1 RON2 block -17%, Giardia FBPA inh 2µM*, AmpC inh no detg -15% and AmpC inh detg -7%.
O=C(N/N=C/c1c[nH]c2ccccc12)c1sc2ccccc2c1Cl was read as AMA1 RON2 block 56%, Giardia FBPA inh -6%, AmpC inh no detg -51% and AmpC inh detg 7%.
Screening CCCCN(CC)CCCNC(=O)c1ccc2c(c1)NC(=O)CN2C returned AmpC inh detg -3%.
`O=C(O)CN1C(=O)/C(=C\c2ccc(OC(=O)c3ccco3)cc2)SC1=S` gave AMA1 RON2 block -10%, Giardia FBPA inh inconclusive, AmpC inh no detg -29% and AmpC inh detg 2%.
COc1cccc(CNC[C@H]2O[C@@H](n3ccc(N)nc3=O)[C@H](O)[C@@H]2O)c1OCc1ccc(F)cc1Cl was read as AMA1 RON2 block 0%.
O=C(COC(=O)c1ccccn1)NC(=O)c1ccccc1 was read as AMA1 RON2 block 4%, AmpC inh no detg -16% and AmpC inh detg -5%.
CCCc1nc(SCC(=O)N2CCC(C)CC2)c2c(=O)n(C)c(=O)n(C)c2n1 was read as AMA1 RON2 block -1%, Giardia FBPA inh 0%, AmpC inh no detg 49% and AmpC inh detg 1%.
Screening CCc1nnc(N/N=C/c2ccc(-c3ccc([N+](=O)[O-])cc3)o2)n1N returned AMA1 RON2 block 75%, Giardia FBPA inh 4.5µM*, AmpC inh no detg -8% and AmpC inh detg 1%.
`O=C(CCN1C(=O)/C(=C/c2ccccc2Cl)SC1=S)NC1C=CS(=O)(=O)C1` (centres undefined) gave AMA1 RON2 block 3%, Giardia FBPA inh 9%, AmpC inh no detg 28µM* and AmpC inh detg -4%.
O=C(Nc1ccccc1Cl)NC1CCCCCCC1 was read as AMA1 RON2 block 1%, AmpC inh no detg 35µM* and AmpC inh detg 3%.
For O=C(NC1=C(NC2CCS(=O)(=O)C2)C(=O)c2ccccc2C1=O)c1ccccc1 (centres undefined) the results were AMA1 RON2 block 2%, Giardia FBPA inh 1.3µM*, AmpC inh no detg -42% and AmpC inh detg -1%.
`C=C1c2cccc(O)c2C(O)=C2C(=O)[C@]3(O)C(O)=C(C(N)=O)C(=O)[C@@H](N(C)C)[C@@H]3[C@@H](O)[C@H]12` gave AMA1 RON2 block 3.2µM*, Giardia FBPA inh inconclusive, AmpC inh no detg -32% and AmpC inh detg inconclusive.
COc1ccccc1NC(=O)Nc1ccc2c(c1)CCC2 was read as AMA1 RON2 block -1%, AmpC inh no detg 10µM* and AmpC inh detg -2%.
For Cc1[nH]n(-c2ccccc2)c(=O)c1N=Nc1ccc(F)cc1 the results were AMA1 RON2 block -2%, Giardia FBPA inh inconclusive, AmpC inh no detg -6% and AmpC inh detg 2%.
`Oc1ccc(/C=N/n2cc(-c3ccccc3)[nH]c2=S)cc1` gave AMA1 RON2 block 92%, Giardia FBPA inh 4%, AmpC inh no detg 32µM* and AmpC inh detg inconclusive.
`Cc1cccc(NC(=O)CSc2nnc(-c3ccco3)c(-c3ccco3)n2)c1` gave AMA1 RON2 block inconclusive, Giardia FBPA inh inconclusive, AmpC inh no detg 16µM* and AmpC inh detg 8%.
For COc1ccc(OC)c(/C=C/C(=O)N2C(=O)c3cccc(N)c3C2=O)c1 the results were AMA1 RON2 block 3%, Giardia FBPA inh 0%, AmpC inh no detg 32µM* and AmpC inh detg -2%.
Screening CC1CCN(C(=O)CSc2nc3c(cnn3-c3ccccc3)c(=O)[nH]2)CC1 returned AMA1 RON2 block 3%, Giardia FBPA inh 1%, AmpC inh no detg -25% and AmpC inh detg -4%.
